# Results from PubChem BioAssay AID743419 (Vanderbilt Specialized Chemistry Center, 2014).
# Molecular target: Metabotropic glutamate receptor 5 (Homo sapiens) (UniProt P41594)
# Assay: off-target activity check on mGlu5 receptor – cell-based, calcium fluorescence, glutamate curve fold shift, selectivity assay for mGlu8/mGlu7 PAM project, profiling panel (AID 743419)
# Settings: mGlu5 cells, Fluo-4 calcium, glutamate CRC shift; glutamate EC50 fold shift; at 10 µM; stronger effect = higher value
# Chain of Metabotropic glutamate receptor 5 (Homo sapiens) (P41594 whole entry, looked up): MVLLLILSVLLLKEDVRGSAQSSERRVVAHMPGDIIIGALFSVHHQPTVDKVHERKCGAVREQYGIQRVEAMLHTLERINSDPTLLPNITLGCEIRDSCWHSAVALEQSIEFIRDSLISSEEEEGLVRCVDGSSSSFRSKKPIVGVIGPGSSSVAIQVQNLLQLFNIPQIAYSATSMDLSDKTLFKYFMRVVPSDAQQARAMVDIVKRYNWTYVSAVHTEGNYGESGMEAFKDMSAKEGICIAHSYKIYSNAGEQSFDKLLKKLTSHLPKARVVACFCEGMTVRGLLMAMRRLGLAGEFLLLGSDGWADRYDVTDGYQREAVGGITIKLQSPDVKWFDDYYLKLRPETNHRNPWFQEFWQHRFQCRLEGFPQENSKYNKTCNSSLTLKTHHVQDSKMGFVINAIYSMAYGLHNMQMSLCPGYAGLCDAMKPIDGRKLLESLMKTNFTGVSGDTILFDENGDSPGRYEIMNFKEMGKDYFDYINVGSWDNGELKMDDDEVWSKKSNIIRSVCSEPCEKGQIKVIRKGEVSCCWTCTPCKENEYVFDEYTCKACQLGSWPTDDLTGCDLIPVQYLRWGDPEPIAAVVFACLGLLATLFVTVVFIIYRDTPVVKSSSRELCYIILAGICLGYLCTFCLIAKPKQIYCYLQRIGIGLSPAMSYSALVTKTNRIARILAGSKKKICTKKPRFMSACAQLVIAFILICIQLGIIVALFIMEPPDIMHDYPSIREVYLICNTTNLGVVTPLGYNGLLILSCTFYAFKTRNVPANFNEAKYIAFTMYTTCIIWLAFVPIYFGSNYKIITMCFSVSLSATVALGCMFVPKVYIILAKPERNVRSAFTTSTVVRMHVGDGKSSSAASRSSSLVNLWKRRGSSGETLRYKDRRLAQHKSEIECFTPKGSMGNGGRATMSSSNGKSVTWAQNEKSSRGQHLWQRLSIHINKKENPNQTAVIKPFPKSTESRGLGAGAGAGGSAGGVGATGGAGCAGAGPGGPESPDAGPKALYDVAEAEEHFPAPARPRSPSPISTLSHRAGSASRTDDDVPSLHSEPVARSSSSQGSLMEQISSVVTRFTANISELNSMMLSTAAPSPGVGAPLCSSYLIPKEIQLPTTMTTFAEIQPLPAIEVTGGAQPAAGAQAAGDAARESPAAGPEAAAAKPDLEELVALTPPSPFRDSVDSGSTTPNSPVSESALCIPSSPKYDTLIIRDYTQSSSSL
smiles,measurement,value
COC(=O)c1ccc(-n2c(C)cc(C(=O)CSc3ccc(NC(C)=O)cc3)c2C)cc1,fold shift,1.45
